In PubChem BioAssay (NCI):
Compounds without any hit were thinned out: in the full panel of roughly 83,000, 20% have a hit.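 Results are percent growth after 48 hours of single-concentration exposure. 100 means growth as in untreated cells, lower positive values show inhibition; negative values down to -100 show cell death.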 Calls of active or inactive are those of the source. How the source made its calls: active means growth percent below 10; inactive means the rest.

These compounds were tested on HL-60(TB) leukemia (assay: NCI-60 one-dose screen, 48 h (100 = growth as untreated, 0 = no growth, -100 = all killed)). Conditions: 10 µM unless noted.
O=C(Nc1ccccc1C(=O)N/N=C(\c1ccccc1)c1ccccn1)c1ccc(F)cc1 was tested, and the growth was -1.1% (active). With CCOC(=O)c1c(C)oc2ncnc(N3CCN(C(=O)COc4ccc(SC)cc4)CC3)c12 the growth was 97.2% (inactive). For COc1cc(-c2cc(/C=C/C(=O)c3ccc(N)cc3)[nH]n2)cc(OC)c1OC, the growth was 13.2% (inactive). With Cc1cn(-c2cc(NC(=O)c3cccc(C#Cc4cccc5[nH]nc(N)c45)c3)cc(C(F)(F)F)c2)cn1 the growth was 12.5% (inactive). In the case of C=CC(C)(O)CC/C=C(\CO)C(=O)OC1C(C)OC(O[C@](C)(C=C)CC/C=C(\CO)C(=O)O[C@H]2C[C@@]3(C(=O)OC4OC(CO)C(O)C(O)C4OC4OC(C)C(OC5OC(CO)C(O)C5O)C(OC5OC(CO)C(O)C(O)C5O)C4O)C(CC2(C)C)C2=CCC4[C@@]5(C)CC[C@H](OC6OC(COC7OC(C)C(O)C(O)C7OC7OCC(O)C(O)C7O)C(O)C(O)C6NC(C)=O)C(C)(C)C5CC[C@@]4(C)[C@]2(C)C[C@H]3O)C(O)C1O (stereo not given in full), the growth is reported as -52.5% (active). CCCCCCCCCCCC1=NCCCN1CCCC was tested, and the growth was 104% (inactive). COc1cc(/C=C2\C(=O)Nc3ccc(N(C)C)cc32)cc(OC)c1OC was tested, and the growth was 27.5% (inactive). For CC(C)(C)[Si](C)(C)OC1[C@@H](CNC(N)=O)O[C@@H](n2cnc3c(NC(=O)Nc4ccccc4)ncnc32)[C@H]1O[Si](C)(C)C(C)(C)C (stereo not given in full), the growth was 52% (inactive). In the case of COc1ccc(-c2nn(-c3ccccc3)cc2/C=C2\SC(=S)N(CCc3ccc(O)cc3)C2=O)cc1, the growth is reported as 84% (inactive). With COc1ccc(/C=C2\COc3ccc(O)c(O)c3C2=O)c(OC)c1OC the growth was -28.8% (active). In the case of C=C1C(=O)O[C@H]2[C@H]1CC/C(Cn1cc(Cc3c[nH]c4ccccc34)nn1)=C\CC[C@@]1(C)O[C@@H]21, the growth is reported as -49.1% (active). In the case of O=C(Nc1ccccc1N1CCCC1=O)c1oc2ccc(F)cc2c1-c1cnn(-c2ccccc2)c1, the growth is reported as 84.8% [50 µM] (inactive). CCN1C(=O)/C(=c2\sc3n(c2=O)NC2C(N=3)N(CC)C(=O)N2CC)c2ccccc21 (stereo not given) was tested, and the growth was -4.75% (active). Cc1nccc2c3ccc(OCc4cn(-c5ccccc5)nn4)cc3n(CCCc3ccccc3)c12 was tested, and the growth was 30.1% (inactive). In the case of C=CC(=O)N[C@H](Cc1ccc(-c2cc(Cl)cc(Cl)c2)cc1)[C@H](O)[C@@H](O)C(=O)O, the growth is reported as 109% (inactive). In the case of COc1ccc2[nH]c(C(=O)N3CCN(C(=O)OCc4ccc5c(Br)cc(Br)c(O)c5n4)CC3)cc2c1, the growth is reported as -42.1% (active). Oc1ccccc1N=Cc1ccccc1 was tested, and the growth was 84.2% (inactive). CC(=O)N1CC(Nc2ccc(OC(F)(F)F)cc2)=CC1=O was tested, and the growth was -8.58% (active). For Cc1ccc[n+](CC(=O)c2cccc3ccccc23)c1, the growth was 96.9% (inactive). In the case of COc1cc(NC(C)CN(CC(C)C)C(C)C)c2ncccc2c1 (stereo not given), the growth is reported as 101% (inactive). For CN(C)/C(N)=N/N=C(\c1ccccc1)c1ccccn1, the growth was 98.5% (inactive). CC1(C)CC[C@]2(C(=O)N3CCNCC3)CC[C@]3(C)C(=CC[C@@H]4[C@@]5(C)CCC(=O)C(C)(C)[C@@H]5CC[C@]43C)[C@@H]2C1 was tested, and the growth was 102% (inactive). For CCOc1cc(F)c([N+](=O)[O-])cc1[N+](=O)[O-], the growth was -12.6% (active). For CC/C=C1/C(=O)C=C[C@@H]1C/C=C\CCCC(=O)OC, the growth was 5.31% (active). In the case of COc1ccc2c(c1)c(-c1nonc1-c1cn(C)c3ccccc13)cn2C, the growth is reported as 2.88% (active). With O=C(CSc1nnc(-c2cc(-c3ccccc3)nc3ccccc23)n1-c1ccccc1)Nc1ccc(C(=O)/C=C/c2ccc(Cl)cc2)cc1 the growth was 89% (inactive). With COc1cccc(-c2[nH]c(=S)ncc2C(=O)c2ccccc2)c1 the growth was 78.2% (inactive). For Cc1ccc(/C(C#N)=C/c2ccc3c(c2)OCO3)cc1, the growth was 67.5% (inactive). With COc1ccc(Cn2cc3c(c2-c2cc(OC)c(OC)c(OC)c2)CCc2cnoc2-3)cc1 the growth was 0.149% (active). O=[N+]([O-])c1ccc(Cl)c(-c2cc(CCCCO)on2)c1 was tested, and the growth was 90.7% (inactive). In the case of Cc1cc2nc(CC(=O)c3ccncc3)c(=O)[nH]c2cc1C, the growth is reported as 89.8% (inactive). In the case of [2H]C([2H])([2H])Oc1c(F)cccc1/C=C/C(=O)/C=C(O)/C=C/c1cccc(F)c1OC([2H])([2H])[2H], the growth is reported as 88.5% (inactive). CCOc1ccc(C(C[N+](=O)[O-])Sc2ccccc2N)cc1 (stereo not given) was tested, and the growth was -16.2% (active). For O=C1C[C@H](c2ccccc2)[C@H](c2ccccc2)C1, the growth was 88.1% (inactive). CCC(=O)Oc1ccc2c(c1)CC[C@@H]1[C@@H]2CC[C@]2(C)C[C@H](OC(=O)CC)C[C@@H]12 was tested, and the growth was 30.8% (inactive). In the case of CNCCCOc1c(Br)cc(CCNC(=O)/C(Cc2ccc(OC)c(Br)c2)=N/O)cc1Br, the growth is reported as 21.3% (inactive). With C#C[C@@]1(O)[C@@H](CO)O[C@@H](n2cc(Br)c3c(N)ncnc32)[C@@H]1O the growth was -62.5% (active). With O=[N+]([O-])c1cc2c(ccc3occc32)o1 the growth was 5.05% (active). With COc1ccc(Nc2ccc3ccccc3c2)cc1 the growth was 91.3% (inactive). With Cc1occc1-c1n[nH]c(=S)n1N1C(=O)CSC1=S the growth was 99.2% (inactive).
